Screening results from PubChem BioAssay.
ALDH1A1 inh: ALDH1A1 (human) enzyme inhibition; P00352; Purified ALDH1A1, NADH fluorescence, propionaldehyde substrate; Potency, µM (titrated, usually from 75.3 µM), for inactives: at the top dose activity, negative = inhibition, usual class: inhibitors; 7.3% of 220,000 active; AID 1030; active means well fitted inhibition curve with a large enough effect, not every such curve was filed as active; inconclusive means small, poorly fitted or top-dose-only effect, or another doubt; inactive means no such curve, though single readings can be large or run the other way;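 further: potency means the concentration at half of the fitted maximal effect; plate controls were no enzyme wells and a reference inhibitor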
IMPase Li inh: membrane-permeable IMPase blocker, potentiated with lithium | CHO-M1 cells, IP1 TR-FRET (IP-One), carbachol + lithium | 0.35% of 210,000 active | AID 1457 | Potency, µM (series often up to 59.4 µM), for inactives: at the highest dose activity, negative = IMPase inhibition, actives largely listed as inhibitors;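 further: IP1 builds up when IMPase is blocked and the TR-FRET signal falls; potency means the concentration at half of the fitted maximal effect; plate controls were basal vehicle for no effect and high inhibitor control for full effect; nearly all actives have a fitted effect of over 50% in size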
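Concentration–response in CHO-M1 cells, lithium-potentiated; 30 min at 37C. IP1 detected by competitive TR-FRET after 10 min lysis at RT. Hill-fitted AC50.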
IMPase inh: cell-permeable inhibitors of inositol monophosphatase (IMPase); P97697; CHO-M1 cells, IP1 accumulation, HTRF TR-FRET ratio; inhibition (IP1 accumulation), % at 46.1 µM; 120,000 tested, under 10 active; AID 901; active means well fitted curve in the direction sought with a large enough effect in the signal ratio, not every such curve was filed as active; inconclusive means small, poorly fitted or top-dose-only effect, or a change in a side signal; inactive means no such curve, though single readings can be large or run the other way; the % refers to the signal ratio;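 further: cells stimulated with carbachol in lithium chloride buffer; plate controls were DMSO basal wells for no effect and reference inhibitor wells for full effect; higher means more IMPase inhibition seen as more IP1 and lower FRET ratio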
Target sequence (P97697 whole entry, looked up): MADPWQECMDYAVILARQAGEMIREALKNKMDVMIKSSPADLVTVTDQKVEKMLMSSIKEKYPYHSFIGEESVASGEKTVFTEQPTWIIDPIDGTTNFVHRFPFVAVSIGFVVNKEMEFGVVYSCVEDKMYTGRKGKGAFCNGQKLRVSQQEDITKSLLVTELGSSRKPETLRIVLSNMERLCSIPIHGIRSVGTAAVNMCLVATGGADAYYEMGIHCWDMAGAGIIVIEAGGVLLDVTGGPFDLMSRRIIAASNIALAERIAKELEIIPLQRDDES
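Carbachol-driven Gq signalling in CHO-M1 cells (2000/well) generates IP1. Compounds that block IMPase raise IP1 and so reduce the FRET signal from Eu-anti-IP1 and d2-IP1 after a 10 min room-temperature lysis.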
HTT ATP protect: Huntington cell model cytoprotection by ATP luminescence; PC12 HTT-Q103 induced, cytoprotection, ATP luminescence, 40 h; Potency, µM (series often up to 56.4 µM), for the others: cytoprotection (ATP increase), most hits filed as activators; 0.14% of 230,000 active; AID 1471; further: potency means the concentration at half of the fitted maximal effect; % of control where 0% means no effect; nearly all actives have a fitted effect of over 45% in size
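Rat PC12, Q103 Htt exon1-GFP fusion, ecdysone promoter; tebufenozide inducer 100 nM final; compound titration; qHTS, 1500 cells/well; ATPlite luminescent read.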
HTT aggregate: reduces HttQ103-GFP aggregates in PC12 cells; PC12 HttQ103-GFP aggregates, Acumen cytometry, 40 h; Potency, µM (doses to about 46.1 µM), inactives show at the top dose activity change, negative = inhibition, usual class: inhibitors; 1.1% of 220,000 active; further: potency means the concentration at half of the fitted maximal effect; on the % scale 0 is the no-effect control and ±100 the full control effect; nearly all actives have a fitted effect of over 60% in size
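Aggregates are detected as GFP objects 1–25 µm with signal 6 STDEV over background in lysates of induced PC12 cells. These carry Huntingtin exon 1 with 103 glutamines fused to GFP under an ecdysone promoter; compounds titrated.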
HPGD block: HPGD (human) dehydrogenase inhibition. P15428. purified HPGD, NADH fluorescence kinetic, PGE2 substrate. Potency, µM, for inactives: top-dose activity change, negative = inhibition, actives largely listed as inhibitors. 4.3% of 150,000 active; active means well fitted inhibition curve with a large enough effect, not every such curve was filed as active; inconclusive means small, poorly fitted or top-dose-only effect, or another doubt; inactive means no such curve, though single readings can be large or run the other way; further: potency means the concentration at half of the fitted maximal effect; on the % scale 0 is the no-effect control and ±100 the full control effect
Target sequence (P15428 whole entry, looked up): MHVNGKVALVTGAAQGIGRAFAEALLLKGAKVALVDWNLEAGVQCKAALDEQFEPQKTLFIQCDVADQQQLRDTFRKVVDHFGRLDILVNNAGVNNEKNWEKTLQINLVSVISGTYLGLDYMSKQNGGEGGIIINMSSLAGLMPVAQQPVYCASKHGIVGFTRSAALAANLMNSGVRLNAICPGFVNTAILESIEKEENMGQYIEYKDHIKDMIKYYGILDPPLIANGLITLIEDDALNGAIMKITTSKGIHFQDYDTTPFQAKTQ
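NADH formation kinetics: reaction with 30 uM PGE2 and 1 mM NAD+ (final), 20 nM enzyme, Tris-HCl pH 8 with Tween 20, after 15 min compound preincubation at room temperature. Fluorescence change, last versus first of five reads.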
Active calls of the source: *; [ ] = another dose, or the depositor's remark. The list is not random: actives were taken first. Their share in the collection is about 9.4%. Unless noted, the call rests on the fitted dose curve; in most records, active means well fitted curve in the direction sought with a large enough effect; inconclusive means small, poorly fitted or top-dose-only effect, or another doubt; inactive means no such curve, though single readings can be large; an effect the other way counts as inactive or inconclusive.

For CCN(C(=O)CC(C)C)c1nnc(Cn2nnc3ccccc32)s1 the results were ALDH1A1 inh 0%, IMPase Li inh 10%, HTT ATP protect 0.89µM* and HTT aggregate -27%.
COc1ccc2cc3cc(C(=O)N4CCN(c5cccc(Cl)c5)CC4)sc3nc2c1 was read as IMPase inh 1.
Screening COc1ccc(N=Cc2ccc(-c3ccccc3)o2)cc1 returned ALDH1A1 inh 3.2µM*, IMPase Li inh -8%, HTT ATP protect -10%[10 µM] and HTT aggregate -6%[9.22 µM].
For CCOC(=O)CCCNC(=O)N1CCc2nc(-c3ccccc3)c3c(c2C1)CO[C@@H](C)C3 the results were ALDH1A1 inh 4%[13.5 µM], IMPase Li inh 4%, HTT ATP protect -32%[10 µM] and HPGD block -1%.
Screening S=c1[nH]nc(-c2ccc(Cl)cc2Cl)n1-c1ccc2c(c1)OCCO2 returned HTT ATP protect 14%[10 µM] and HTT aggregate 22%[9.22 µM].
`CCN(CC)c1ccc(/C=N/N2CCN(c3ccccn3)CC2)cc1` gave ALDH1A1 inh 22µM*, HTT ATP protect -5%[10 µM] and HTT aggregate -8%[9.22 µM].
For Cc1ccccc1N1C(=O)CC(Sc2nnc(-c3ccccc3)o2)C1=O (centres undefined) the results were ALDH1A1 inh 7.9µM*, IMPase Li inh 10µM*, IMPase inh inconclusive, HTT ATP protect -96%, HTT aggregate 22µM* and HPGD block -29%.
COc1ccc(S(=O)(=O)N(Cc2cc3cc(C)ccc3[nH]c2=O)CC2CCCO2)cc1 (centres undefined) was read as ALDH1A1 inh 8.9µM*, IMPase Li inh 26%[38.3 µM], IMPase inh 4, HTT ATP protect -22%, HTT aggregate 27% and HPGD block 50%.
`CCOc1ccc(-n2c(N)c(C(=O)NCc3cccnc3)sc2=S)cc1` gave ALDH1A1 inh inconclusive, IMPase Li inh -15%[38.3 µM], IMPase inh 6, HTT ATP protect -1%, HTT aggregate 17% and HPGD block 35µM*.
`CCOC(=O)Cc1csc(NC(=O)CSc2nc3sc(C(=O)O)c(C)c3c(=O)[nH]2)n1` gave ALDH1A1 inh -7%, IMPase Li inh 21%[38.3 µM], IMPase inh -3, HTT ATP protect 5%, HTT aggregate -12% and HPGD block inconclusive.
CN(C(=O)COC(=O)/C=C/c1ccc(S(=O)(=O)N2CCc3ccccc32)cc1)C1CCS(=O)(=O)C1 (centres undefined) was read as ALDH1A1 inh inconclusive, IMPase Li inh 16%, HTT ATP protect -15% and HTT aggregate 17%[9.22 µM].
Screening O=C(O)C1C2C=CC(O2)C1C(=O)Nc1ccccc1C(F)(F)F (centres undefined) returned ALDH1A1 inh 14µM*, IMPase Li inh 11%[38.3 µM], IMPase inh 2, HTT ATP protect 1%, HTT aggregate 6% and HPGD block -1%.
For CC1CCCC(NC(=O)COC(=O)Cc2ccc(Br)cc2)C1C (centres undefined) the results were ALDH1A1 inh 7%, IMPase Li inh -4%, HTT ATP protect -5% and HTT aggregate 7%.
Screening CC1=C(n2nnc([N+](=O)[O-])n2)C(c2cccnc2)C(C#N)=C(N)O1 (centres undefined) returned ALDH1A1 inh 1.1µM*, IMPase Li inh -4%, HTT aggregate -20% and HPGD block -8%.
`COc1cccc(/C=C(\CC(=O)O)c2nc3ccccc3s2)c1` gave ALDH1A1 inh -3%, IMPase Li inh -4%, HTT ATP protect 3% and HTT aggregate -25%.
For COC(=O)c1cn(C)c2ccc(S(=O)(=O)N3CCOCC3)cc2c1=O the results were ALDH1A1 inh 15%, IMPase Li inh -3% and HTT aggregate 17%.
Screening CN1CCN(C(=O)/C(=C\c2ccccc2)c2ccccc2)CC1 returned ALDH1A1 inh 10%, IMPase Li inh 52%[38.3 µM], IMPase inh 18, HTT ATP protect 8%, HTT aggregate 25% and HPGD block 18µM*.
Screening COc1ccc(/C=C/C(=O)NCCCc2ccccc2)cc1 returned ALDH1A1 inh inconclusive, IMPase Li inh 4%, HTT aggregate -11% and HPGD block -17%.
